Test results reported in PubChem BioAssay AID485297 (National Center for Advancing Translational Sciences (NCATS), 2010).
Hit rate of the full screen: of about 320,000 compounds, about 9,100 (2.8%) were called active. A call without a number means that no potency is given here. Not shown: some 3% with an inconclusive outcome. The sample as a whole holds a higher share of actives than the screen did. A number with no mark means an inactive call. Calls come from the whole dose curve; as a rule, active = well fitted activation curve with a large enough effect; inconclusive = small, poorly fitted or top-dose-only effect; inactive = no such curve, though single readings can be large or run the other way.
Potency is the fitted concentration of half-maximal effect.

Assay: qHTS Assay for Rab9 Promoter Activators; note: nearly all actives have a fitted effect of over 60% in size
Conditions: Huh7 Rab9 promoter-luciferase reporter, luminescence, 24 h; series mostly up to 9.22 µM
Excerpt: NIH Chemical Genomics Center [NCGC] NIH Molecular Libraries Probe Production centers Network [MLPCN] MLPCN Grant: MH089537-01 Assay Submitter (PI): Yiannis A. Ioannou NCGC Assay Overview: Niemann Pick Type C (NPC) is a rare neurodegenerative lipidosis that is characterized by lipid storage in the endosomal/lysosomal system. Treatment modalities for this devastating disease are currently non-existent due to the severe obstacles associated with accessing the central nervous system with proteins or genes (Ioannou, 2000). We have developed a new paradigm, termed "Orphan Receptor Bypass Therapy" (ORByT), to address these disorders. This paradigm posits the existence of endogenous "suppressor" proteins whose expression can dramatically improve LSD pathogenesis. The goal is the identification/discovery of small chemical compounds that can modulate the expression of these proteins and provide a new treatment modality for these devastating disorders. One such protein whose overexpression reverses aspects of the NPC phenotype is Rab9. We have developed and optimized a cell based luciferase reporter assay in 1536 well format for the identification of up-regulators of the Rab9 promoter.
The Rab9 promoter is cloned in front of the luciferase reporter gene, therefore […] promoter activation results in luciferase expression. Frozen stock of the Rab9 promoter transfected Huh7 cells were obtained from the laboratory of Dr. Yiannis Ioannou (The Mount Sinai School of Medicine, New York, NY). Cells were propagated and maintained at NCGC in medium containing RPMI-1640 supplemented with 10% FBS, 2mM L-glutamine, and 50ug/ml penicillin/streptomycin. Cells were harvested in and plated for assays in OP-MEM I reduced-serum medium supplemented with 10% FBS. The Amplite luciferase reporter gene assay kit was purchased from ABD Bioquest and prepared/stored according to manufacturers recommendations. qHTS Assay Setup: 1.Dispensed 5ul of Huh7 cells stably expressing Rab9-luciferase at a density of 1500 cells per well 1536-well plates. 2.Incubate cells at 37C, 5% CO2, and 95% humidity for 2 hours. 3.Transferred 23nl per well of compound in DMSO solution. 4.Incubated at 37C, 5% CO2, and 95% humidity for 24 hours. 5.Dispensed 3ul per well of Amplite reagent(ABD Bioquest) per well. 6.Incubate at ambient for 10 minutes. 7.Read using the luminescence protocol on the ViewLux plate reader (Perkin Elmer).
In the case of `CC(C)(C)C(=O)OCc1nc(-c2ccc(O)c(O)c2)cs1`, the Potency is reported as “inactive”. For `O=C(CCc1ccccc1F)N1CCN(c2ccccc2)CC1`, the Potency was “inactive”. In the case of `c1ccc(CN=C2Nc3ccccc3CS2)nc1`, the Potency is reported as 0.891 µM (active). In the case of `O=C(NNC(=O)c1cccc(S(=O)(=O)Nc2ccc(Cl)cc2)c1)c1ccc(=O)[nH]c1`, the Potency is reported as “inactive”. With `Oc1c(Br)cccc1/C=N/Nc1c(F)c(F)c(F)c(F)c1F` the Potency was “inactive”. In the case of `CCOC(=O)c1cc2ccccc2n1CC(=O)c1ccccc1`, the Potency is reported as “inactive”. With `O=S(=O)(NC1CCCCC1)c1ccc(F)c2ccccc12` the Potency was “inactive”. In the case of `COc1cccc(N2CCN(CC(=O)Nc3ccnn3C3CCCC3)CC2)c1`, the Potency is reported as “inactive”. For `COc1ccc(C(=O)NC2=NCCS2)c(OC)c1`, the Potency was 1.41 µM (active). In the case of `Cc1ccc(CNC(=O)c2cccc3c2C(=O)c2ccc(N4CCC(C)CC4)cc2S3(=O)=O)cc1`, the Potency is reported as “inactive”. For `Cc1ccccc1Nc1nc(N)nc(COC(=O)CCC(=O)c2ccc(F)cc2)n1`, the Potency was “inactive”. In the case of `Cc1nc([N+](=O)[O-])cn1CC(=O)Nc1ccc(Cl)cc1`, the Potency is reported as “inactive”. With `CSCCC(NC(=O)COc1ccccc1)C(=O)N(C)CC(=O)Nc1ccc(C)cc1` (configuration not stated) the Potency was “inactive”. In the case of `CCOC(=O)/C(C#N)=C/c1ccc(N2CCN(Cc3ccccc3)CC2)cc1`, the Potency is reported as “inactive”. For `Cc1noc(NS(=O)(=O)c2ccc(N/C=C/C(=O)c3ccccc3)cc2)c1C`, the Potency was “inactive”. With `CC(=O)Nc1ccc(NC(=O)CSc2nnc(C3CC3)n2-c2ccccc2)cc1` the Potency was “inactive”. In the case of `COc1ccc([C@H]2CC(=O)C=C(c3ccc(OC(F)(F)F)cc3)C2)cc1OC`, the Potency is reported as “inactive”. For `O=C(/C=C/c1cnc2ccccc2n1)NC1CCCCCC1`, the Potency was 3.16 µM (active). For `COc1ccc(-c2nc3ccccc3c(=O)n2CCc2ccc(O)cc2)cc1`, the Potency was “inactive”. In the case of `CC(C)C[C@H](NC(=O)[C@H](O)[C@H](N)Cc1ccccc1)C(=O)O`, the Potency is reported as “inactive”. In the case of `Cc1noc(C)c1-c1ccc2ncnc(NC(C)c3ccco3)c2c1` (configuration not stated), the Potency is reported as “inactive”. In the case of `Cc1ccnc(NC(=O)CCCOc2ccccc2)c1`, the Potency is reported as “inactive”. In the case of `CO[C@H]1[C@@H]2C=CO[C@@H](O[C@H]3O[C@@H](CO)[C@H](O)[C@@H](O)[C@@H]3O)[C@@H]2[C@@]2(CO)O[C@@H]12`, the Potency is reported as “inactive”. With `CC(=O)Oc1cccc(C(=O)Nc2ccccc2NC(=O)c2cccc(OC(C)=O)c2)c1` the Potency was “inactive”. In the case of `CCC(=O)Nc1sc(C(=O)Nc2ccccc2)c(C)c1C(=O)OC`, the Potency is reported as 0.891 µM (active). With `Cc1nnc(NC(=O)c2ccc3nccnc3c2)s1` the Potency was “inactive”. In the case of `CCOC(=O)CSc1nnc(-c2ccncc2)o1`, the Potency is reported as “inactive”. In the case of `O=C(Nc1cccc(CCc2ccccn2)c1)c1ccc(Cl)cc1`, the Potency is reported as “inactive”. For `CCN(CC(=O)NCc1cccs1)C(=O)/C=C/c1ccc(C)cc1`, the Potency was “inactive”. With `CCCCn1nc(C(=O)Nc2cccc(C(=O)NC3CC3)c2)c2ccccc2c1=O` the Potency was “inactive”. With `Cc1cccc(-c2oc3ccc(-c4ccc5c(c4)OCO5)cc3c2C#Cc2cncn2C)c1` the Potency was “inactive”. For `Cc1[nH]c2ccccc2c1SCC(=O)Nc1nccs1`, the Potency was 4.47 µM (active). In the case of `O=c1c2ccccc2ncn1/N=C/c1ccccc1`, the Potency is reported as 0.447 µM (active). With `Cc1cc(C)cc(NC(=O)C(c2ccccc2)N2CCN(CC(=O)N3CCCC3)CC2)c1` (configuration not stated) the Potency was “inactive”. With `COc1ccc(-c2noc(CSc3ccc(C)cc3)n2)cc1` the Potency was “inactive”. In the case of `O=C(CCNS(=O)(=O)c1ccccc1C(F)(F)F)Nc1ccncc1`, the Potency is reported as “inactive”. With `Cc1ccc2nc(-c3ccc(SCC(=O)Nc4cc(C)on4)nc3)[nH]c2c1` the Potency was 3.98 µM (active). In the case of `CC(=O)Nc1ccc(SC[C@H](Cc2ccccc2)N2CC[C@@H](C)CCC2=O)cc1`, the Potency is reported as “inactive”. With `Cc1cc(C)cc(OCC(=O)OCC(=O)NC2CCCC2)c1` the Potency was “inactive”. For `CSc1ccccc1C(=O)OCC(=O)N1CCN(C(C)=O)CC1`, the Potency was “inactive”. With `O=C(Nc1ccc(NC(=O)c2ccco2)c(Cl)c1)c1cccc([N+](=O)[O-])c1` the Potency was “inactive”. In the case of `Nc1c(C(=O)c2cccs2)sc2nsc(SCCN3CCCCC3)c12`, the Potency is reported as 2.51 µM (active). With `Nc1ccc(-c2nnc(-c3ccccc3)o2)cc1` the Potency was 3.98 µM (active). For `O=C(CSc1ccccc1)Nc1cccc(S(=O)(=O)N2CCOCC2)c1`, the Potency was “inactive”. With `O=c1c(Cl)c(NC2CC2)cnn1-c1ccccc1` the Potency was “inactive”. In the case of `Cc1cccc(C)c1OCCN1CCOCC1`, the Potency is reported as “inactive”. For `O=C(CN1C(=O)NC2(CCCCC2)C1=O)N1CCN(C(=O)c2cccs2)CC1`, the Potency was “inactive”. For `CSCCC(NC(=O)c1ccco1)C(=O)NCCc1ccc(F)cc1` (configuration not stated), the Potency was “inactive”. In the case of `COc1ccccc1N1CCN(/N=C/c2ccc(O)cc2O)CC1`, the Potency is reported as 3.16 µM (active). In the case of `Cc1csc(NC(=O)C2=COCCO2)n1`, the Potency is reported as 3.55 µM (active). For `CCOC(=O)c1sc(NC(=O)COc2ncnc3ccccc23)c(C(=O)OCC)c1C`, the Potency was “inactive”. For `COc1ccccc1C1CCN(C(=S)Nc2ccc(Br)cc2)CC1`, the Potency was “inactive”.
